Compound activity deposited in PubChem BioAssay by National Center for Advancing Translational Sciences (NCATS).
Most compounds without a hit are left out; they make up all but 6.8% or so of the library.
KB-V1 cytotox: KB-V1 MDR subline cytotoxicity | KB-V1 MDR cells viability, CellTiter-Glo, 72 h | Potency, µM (series often up to 46.1 µM), usual class: cytotoxic | actives 3.4% (n = 400,000); note: % is set by controls: 0 for no effect and ±100 for the full control effect; nearly all actives have a fitted effect of over 60% in size
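Compound-treated KB-V1 multidrug-resistant cells, 72 h, 37 degrees C; viability by CellTiter-Glo. Fitted qHTS curves give the values.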
MCF10A rereplic: inducers of DNA re-replication in MCF 10A breast cells; MCF 10A DNA re-replication, Hoechst nuclear intensity, 48 h; Potency, µM (highest dose often 46.1 µM), inactives show at the highest dose activity, positive = re-replication, most hits filed as activators; actives 2.9% (n = 350,000); AID 624296; note: % of control where 0% means no effect; nearly all actives have a fitted effect of over 50% in size
KB-3-1 tox: kills parental KB-3-1 adenocarcinoma cells. KB-3-1 viability, CellTiter-Glo ATP luminescence, 72 h. actives 1.4% (n = 400,000). Potency, µM (doses to about 46.1 µM), actives largely listed as cytotoxic. AID 1347075; note: % is set by controls: 0 for no effect and ±100 for the full control effect; nearly all actives have a fitted effect of over 60% in size
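Cytotoxicity measured as CellTiter-Glo luminescence after 72 h at 37 C. Compound titrations were pinned onto drug-naive KB-3-1 parental adenocarcinoma cells grown in DMEM with 10% FBS, and normalized data fitted to concentration-response curves.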
SW480 rerep: inducers of DNA re-replication in SW480 colon cancer cells; SW480 DNA re-replication, Hoechst DNA content imaging, 48 h; Potency, µM (top dose mostly 46.1 µM), inactives show at the highest dose re-replication activation, hits mostly activators; actives 1.8% (n = 340,000); note: % of control where 0% means no effect; nearly all actives have a fitted effect of over 55% in size
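Cells (250 per well) received 23 nL compound or DMSO by pin tool and were kept 48 hr at 37 C, 5% CO2. Nuclei were then stained with Hoechst for 40 min and scanned for DNA content.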
PTAP TSG101 blk: blocks PTAP/TSG101 interaction to inhibit HIV-1 budding. Fluorescence polarization, FITC-PTAP peptide / Tsg101 binding. Potency, µM (top dose mostly 115 µM), for the others: at the top dose activity change, negative = inhibition, hits mostly inhibitors. 340,000 tested, under 10 active. AID 493005; active = well fitted inhibition curve with a large enough effect in the main read-out, with a control signal flat, not every such curve was filed as active; inconclusive = small, poorly fitted or top-dose-only effect, or effect the other way, or a change in a side signal; inactive = no such curve, though single readings can be large or run the other way; note: % of control where 0% means no effect
Target sequence (Q99816 whole entry, looked up): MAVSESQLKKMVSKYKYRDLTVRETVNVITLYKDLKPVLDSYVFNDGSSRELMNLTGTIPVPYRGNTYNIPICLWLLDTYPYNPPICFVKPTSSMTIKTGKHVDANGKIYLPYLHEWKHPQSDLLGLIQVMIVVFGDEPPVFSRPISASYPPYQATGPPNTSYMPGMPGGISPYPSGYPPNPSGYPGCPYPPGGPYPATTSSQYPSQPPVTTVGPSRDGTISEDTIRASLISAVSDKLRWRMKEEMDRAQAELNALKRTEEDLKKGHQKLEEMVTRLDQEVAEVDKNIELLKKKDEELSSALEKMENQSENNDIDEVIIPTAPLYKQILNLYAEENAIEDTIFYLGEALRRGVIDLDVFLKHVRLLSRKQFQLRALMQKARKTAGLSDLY
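Fluorescence anisotropy tracks displacement of a FITC-tagged PTAP peptide (50 nM) from the Tsg101 binding domain (10 uM), following a 20 min room-temperature incubation at pH 7.5.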
PINK1 modulator: PINK1 expression modulation; actives 0.2% (n = 410,000); PINK1 immunofluorescence, high-content cytometry, 24 h; Potency, µM (highest dose often 76.6 µM), for the others: at the highest dose activation (PINK1 increase), hits mostly activators; active = well fitted activation curve with a large enough effect; inconclusive = small, poorly fitted or top-dose-only effect; cell line not stated here; note: % of control where 0% means no effect; nearly all actives have a fitted effect of over 65% in size
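A stable cell line was treated with compounds at 5 concentrations for 24 hours, with CCCP as control. PINK1 levels and mitochondrial localization were measured by immunofluorescence with mitochondrial, cell and nuclear markers after fixation, read by laser-scanning cytometry.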
* = called active by the depositor; [ ] = remark or other dose. Unless noted, calls come from the whole dose curve; as a rule, active = well fitted curve in the direction sought with a large enough effect; inconclusive = small, poorly fitted or top-dose-only effect, or another doubt; inactive = no such curve, though single readings can be large; an effect the other way counts as inactive or inconclusive. Potency is the fitted concentration of half-maximal effect.

How did O=C1CSC(=Nc2cccc(C(=O)O)c2)N1 do in these assays?
KB-V1 cytotox: inactive; MCF10A rereplic: 3.7%; KB-3-1 tox: inactive; SW480 rerep: -1.5%; PTAP TSG101 blk: 1.4%; PINK1 modulator: 1.6%

How did Nc1ccn([C@@H]2O[C@H](CO)[C@@H](O)[C@@H]2O)c(=O)n1 do in these assays?
KB-V1 cytotox: inactive; MCF10A rereplic: 25.7%; KB-3-1 tox: inactive; SW480 rerep: 6.6%; PTAP TSG101 blk: 2.3%; PINK1 modulator: -0.9%

What do the screens show for `CCCN(Cc1cc2cccc(C)c2[nH]c1=O)C(=O)c1cccc(OC)c1`?
KB-V1 cytotox: inconclusive; MCF10A rereplic: -0.2%; KB-3-1 tox: inactive; SW480 rerep: -1.8%; PTAP TSG101 blk: -2.7%; PINK1 modulator: -2.4%

What do the screens show for `Cc1ncsc1CCOC(=O)c1ccc(N2CCOCC2)c([N+](=O)[O-])c1`?
KB-V1 cytotox: inactive; MCF10A rereplic: -3.9%; KB-3-1 tox: inactive; SW480 rerep: -38.5%; PTAP TSG101 blk: -6.1%; PINK1 modulator: -1.3%

Results for Cc1ccc(NC(=S)NNC(=O)c2ccc(N3CCOCC3)c([N+](=O)[O-])c2)cc1Cl ?
KB-V1 cytotox: 16.4µM*; MCF10A rereplic: inconclusive; KB-3-1 tox: inconclusive; SW480 rerep: inconclusive; PTAP TSG101 blk: -5.4%; PINK1 modulator: inconclusive

How did COC(=O)[C@@H]1CCCN1C(=O)c1c(OC)cc(=O)n2c1CCN(Cc1ccc3c(c1)OCCO3)CC2 do in these assays?
PINK1 modulator: 0.1%

Results for CCCn1c(-c2cccnc2Cl)nc2cc(Cl)c(Cl)cc21 ?
KB-V1 cytotox: 16.4µM*; MCF10A rereplic: inconclusive; KB-3-1 tox: inactive; SW480 rerep: 26.8%; PTAP TSG101 blk: -10.7%; PINK1 modulator: -0.6%[38.3 µM]

What do the screens show for `O=C(CSc1cn(CC(=O)N2CCCCCC2)c2ccccc12)Nc1ccccc1F`?
PINK1 modulator: -0.9%

What do the screens show for `CC(=O)c1cc(C(=O)N2CCc3c([nH]c4ccccc34)C2C2CCCCC2)[nH]n1` (stereo not given)?
KB-V1 cytotox: inconclusive; MCF10A rereplic: 1.46µM*; KB-3-1 tox: inactive; SW480 rerep: 11.2%; PTAP TSG101 blk: 0.5%; PINK1 modulator: -0.2%

What do the screens show for `Cc1ccc(OCC(=O)N(Cc2ccco2)c2ccccn2)cc1`?
PINK1 modulator: -0.4%

Results for NS(=O)(=O)c1ccc(O)c(NC(=O)c2ccc([N+](=O)[O-])o2)c1 ?
KB-V1 cytotox: inconclusive; MCF10A rereplic: inconclusive; KB-3-1 tox: inconclusive; SW480 rerep: 11.6µM*; PTAP TSG101 blk: -4.0%; PINK1 modulator: 1.4%

Results for COc1cc(-c2cccc([C@H]3[C@@H]4C=CC[C@@H](C)[C@@H]4C(=O)N3Cc3ccccc3)c2)cc(OC)c1OC ?
KB-V1 cytotox: inactive; MCF10A rereplic: 7.31µM*; KB-3-1 tox: inactive; SW480 rerep: 3.1%; PTAP TSG101 blk: -1.2%; PINK1 modulator: 12.2%

How did C=CCn1c2ccccc2c2nnc(SCC(=O)OC)nc21 do in these assays?
KB-V1 cytotox: inactive; KB-3-1 tox: inactive; PINK1 modulator: -0.4%

How did COc1ccc(-c2csc(NC(C)c3nc4cc(Cl)c(N5CCCCC5)cc4n3CCCO)n2)cc1 (stereo not given) do in these assays?
KB-V1 cytotox: inactive; MCF10A rereplic: inconclusive; KB-3-1 tox: inconclusive; SW480 rerep: 0.146µM*; PTAP TSG101 blk: 2.0%; PINK1 modulator: 0.9%

How did COc1ccccc1CNC(=O)c1ccc2c(c1)sc1nc(-c3ccc(F)cc3)cn12 do in these assays?
PINK1 modulator: 0.1%

What do the screens show for `CC(C)Cn1c(C(C)C)nc([N+](=O)[O-])c1S(=O)(=O)c1ccc(F)cc1`?
KB-V1 cytotox: inconclusive; MCF10A rereplic: 20.6µM*; KB-3-1 tox: inconclusive; SW480 rerep: 18.4µM*; PTAP TSG101 blk: -5.8%; PINK1 modulator: -0.6%[38.3 µM]

Results for Cc1ccccc1NC(=O)c1ccccc1NC(=O)Cc1cccc2ccccc12 ?
KB-V1 cytotox: inactive; MCF10A rereplic: inconclusive; KB-3-1 tox: inactive; SW480 rerep: -4.8%; PTAP TSG101 blk: 1.2%; PINK1 modulator: 15.1%

Results for Cc1ccc(NC(=O)c2sc3nc4c(c(-c5ccco5)c3c2N)CCC4)cc1 ?
KB-V1 cytotox: inactive; MCF10A rereplic: 1.78µM*; KB-3-1 tox: inactive; SW480 rerep: 12.7%; PTAP TSG101 blk: inconclusive; PINK1 modulator: 9.6%

How did CCOc1cccc(CN2CCN(c3cccc(C(F)(F)F)c3)CC2)c1O do in these assays?
KB-V1 cytotox: inactive; MCF10A rereplic: -2.6%; KB-3-1 tox: inactive; SW480 rerep: 27.7%; PTAP TSG101 blk: -13.6%; PINK1 modulator: 5.9%[38.3 µM]

What do the screens show for `CCN(CC)C(=O)[C@H]1CC(CC(=O)NCC23CC4CC(CC(C4)C2)C3)C(=O)N2CCc3c([nH]c4ccccc34)[C@]12C` (stereo not given in full)?
KB-V1 cytotox: inactive; MCF10A rereplic: inconclusive; KB-3-1 tox: inactive; SW480 rerep: 23.1µM*; PTAP TSG101 blk: -2.2%; PINK1 modulator: inconclusive

How did CN(C)CCc1c[nH]c2ccc(CC3COC(=O)N3)cc12 (stereo not given) do in these assays?
MCF10A rereplic: -0.8%; SW480 rerep: -14.6%

What do the screens show for `O=C(C=Cc1ccccc1)CC(c1ccccc1)N1CCOCC1` (stereo not given)?
KB-V1 cytotox: inactive; MCF10A rereplic: 3.66µM*; KB-3-1 tox: inconclusive; SW480 rerep: 3.66µM*; PTAP TSG101 blk: -4.1%; PINK1 modulator: -1.1%

Results for C=C(C)C1CCC(C)=C1CC(C)(C)/C=N\n1cnnc1 (stereo not given) ?
KB-V1 cytotox: 14.6µM*; MCF10A rereplic: -18.2%; KB-3-1 tox: inactive; SW480 rerep: 10.9%; PTAP TSG101 blk: -11.5%; PINK1 modulator: -1.6%[38.3 µM]

How did Cc1ccc(C)c(NC(=O)CN2C(=O)CCc3cc(S(=O)(=O)N4CCCCC4)ccc32)c1 do in these assays?
KB-V1 cytotox: inactive; KB-3-1 tox: inactive; PINK1 modulator: -0.7%

How did CCCCN=C1SC(C(=O)Nc2sc3c(c2C(=O)OC)CCC3)C(N)=C1C(=O)N1CCOCC1 (stereo not given) do in these assays?
KB-V1 cytotox: inactive; MCF10A rereplic: 20.6µM*; KB-3-1 tox: inactive; SW480 rerep: 353.8%; PTAP TSG101 blk: -1.8%; PINK1 modulator: 13.4%
